Source: PMC7862700, “An all-to-all approach to the identification of sequence-specific readers for epigenetic DNA modifications on cytosine”

Legend:
Test in all cases: DAPPL (digital affinity profiling via proximity ligation, sequencing); 10 mM Tris-HCl pH 7.5, 50 mM NaCl, 1 mM DTT, 4% glycerol, room temperature, 30 min; GST-TFs on glutathione beads, 16-mer random dsDNA library, 0.1% formaldehyde crosslink after washing; high values mean tight binding
Details in all cases: protein: recombinant; tags: N-terminal GST; dsDNA, one strand shown
ERF = molecular target: T1, ERF (Homo sapiens, UniProt P50548 1-548)
T1 sequence: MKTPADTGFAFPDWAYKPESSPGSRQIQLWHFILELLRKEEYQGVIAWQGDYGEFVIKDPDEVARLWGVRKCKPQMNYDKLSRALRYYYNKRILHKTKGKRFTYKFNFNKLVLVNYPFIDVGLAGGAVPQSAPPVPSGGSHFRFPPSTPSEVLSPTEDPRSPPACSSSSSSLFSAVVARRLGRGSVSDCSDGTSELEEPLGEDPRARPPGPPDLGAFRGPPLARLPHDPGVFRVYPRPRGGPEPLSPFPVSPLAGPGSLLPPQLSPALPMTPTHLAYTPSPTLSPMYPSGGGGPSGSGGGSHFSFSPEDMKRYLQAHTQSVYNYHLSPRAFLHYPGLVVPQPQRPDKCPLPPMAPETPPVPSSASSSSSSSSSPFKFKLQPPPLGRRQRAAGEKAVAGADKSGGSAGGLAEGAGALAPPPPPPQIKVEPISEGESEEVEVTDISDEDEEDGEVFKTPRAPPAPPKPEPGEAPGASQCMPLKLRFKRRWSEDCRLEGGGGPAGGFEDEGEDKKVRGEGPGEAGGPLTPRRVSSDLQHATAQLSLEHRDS
In short: (§1)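 Binding signal is defined as a hexamer's read frequency for one factor over its frequency for the tag-only sample. To obtain reads, GST-fused human transcription factors were expressed in yeast, captured on glutathione beads, barcoded with DNA and pooled with that sample. Pools met 200 nmole of a 16-mer random double-stranded DNA library in Tris/NaCl/DTT/glycerol buffer for 30 min at room temperature before washing, 0.1% formaldehyde crosslinking, proximity ligation (BsaI/T4 ligase, 1 h, 37 °C), PCR and Illumina NextSeq500 sequencing.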

ETV3L = molecular target: T2, ETV3L (Homo sapiens, UniProt Q6ZN32 1-361)
T2 sequence: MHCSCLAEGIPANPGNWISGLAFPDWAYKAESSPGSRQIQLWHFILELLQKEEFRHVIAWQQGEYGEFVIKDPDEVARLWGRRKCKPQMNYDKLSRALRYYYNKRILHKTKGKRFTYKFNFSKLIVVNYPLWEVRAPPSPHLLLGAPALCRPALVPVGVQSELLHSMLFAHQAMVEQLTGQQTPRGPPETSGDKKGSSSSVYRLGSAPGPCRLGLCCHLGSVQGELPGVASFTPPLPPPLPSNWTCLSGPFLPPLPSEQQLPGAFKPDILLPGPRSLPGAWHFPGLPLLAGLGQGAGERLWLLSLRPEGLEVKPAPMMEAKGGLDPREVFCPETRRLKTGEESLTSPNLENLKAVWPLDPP
In short: as §1

ETS2 = molecular target: T3, ETS2 (Homo sapiens, UniProt P15036 1-469)
T3 sequence: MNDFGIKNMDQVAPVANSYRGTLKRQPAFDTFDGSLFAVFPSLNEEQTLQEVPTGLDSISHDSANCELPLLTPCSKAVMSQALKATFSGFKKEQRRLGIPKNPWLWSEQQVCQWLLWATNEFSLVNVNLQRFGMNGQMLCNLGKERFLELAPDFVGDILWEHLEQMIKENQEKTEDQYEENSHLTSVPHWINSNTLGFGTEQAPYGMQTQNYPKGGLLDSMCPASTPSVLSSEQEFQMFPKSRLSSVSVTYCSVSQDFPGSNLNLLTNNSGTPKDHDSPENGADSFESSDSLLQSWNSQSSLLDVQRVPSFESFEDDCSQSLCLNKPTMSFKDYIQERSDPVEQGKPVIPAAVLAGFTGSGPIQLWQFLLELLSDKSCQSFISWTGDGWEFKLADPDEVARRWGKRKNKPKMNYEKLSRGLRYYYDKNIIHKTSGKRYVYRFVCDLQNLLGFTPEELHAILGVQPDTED
In short: as §1

SPDEF = molecular target: T4, SPDEF (Homo sapiens, UniProt O95238 1-335)
T4 sequence: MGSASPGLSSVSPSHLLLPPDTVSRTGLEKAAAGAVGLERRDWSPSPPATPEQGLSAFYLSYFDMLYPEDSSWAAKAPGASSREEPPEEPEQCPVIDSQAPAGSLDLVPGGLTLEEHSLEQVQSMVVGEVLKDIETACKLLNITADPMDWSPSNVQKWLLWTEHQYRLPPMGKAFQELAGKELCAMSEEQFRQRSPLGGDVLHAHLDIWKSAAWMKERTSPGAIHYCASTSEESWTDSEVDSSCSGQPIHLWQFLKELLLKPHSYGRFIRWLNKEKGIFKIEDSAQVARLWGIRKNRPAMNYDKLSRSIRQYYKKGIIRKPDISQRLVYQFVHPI
In short: as §1

ETV7 = molecular target: T5, ETV7 (Homo sapiens, UniProt Q9Y603 1-341)
T5 sequence: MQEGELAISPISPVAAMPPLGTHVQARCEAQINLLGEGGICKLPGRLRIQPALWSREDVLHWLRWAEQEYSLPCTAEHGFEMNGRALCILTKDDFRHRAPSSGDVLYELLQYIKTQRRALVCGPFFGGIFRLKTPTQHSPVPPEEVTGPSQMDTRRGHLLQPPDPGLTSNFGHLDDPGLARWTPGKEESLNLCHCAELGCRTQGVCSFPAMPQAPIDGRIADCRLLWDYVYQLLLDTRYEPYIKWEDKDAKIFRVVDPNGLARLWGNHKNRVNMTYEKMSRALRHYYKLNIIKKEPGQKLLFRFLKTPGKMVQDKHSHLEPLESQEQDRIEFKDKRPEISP
In short: as §1

ELF5 = molecular target: T6, ELF5 (Homo sapiens, UniProt Q9UKW6-2 1-255)
T6 sequence: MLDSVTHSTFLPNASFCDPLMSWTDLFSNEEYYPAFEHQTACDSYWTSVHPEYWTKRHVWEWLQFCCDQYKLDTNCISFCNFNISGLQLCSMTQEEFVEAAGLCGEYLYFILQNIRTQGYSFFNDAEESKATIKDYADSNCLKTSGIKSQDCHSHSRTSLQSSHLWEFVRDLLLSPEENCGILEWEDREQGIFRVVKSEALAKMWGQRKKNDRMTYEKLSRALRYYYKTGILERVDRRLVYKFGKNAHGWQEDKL
In short: as §1

ETV3 = molecular target: T7, ETV3 (Homo sapiens, UniProt P41162-2 1-143)
T7 sequence: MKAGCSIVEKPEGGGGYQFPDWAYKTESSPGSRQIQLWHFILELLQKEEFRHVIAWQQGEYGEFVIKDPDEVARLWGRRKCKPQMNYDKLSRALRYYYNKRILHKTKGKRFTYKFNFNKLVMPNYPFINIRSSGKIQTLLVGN
In short: as §1

ETV6 = ETV6 (Homo sapiens, UniProt P41212 1-452)
In short: as §1

ETV6, sequence (P41212 whole entry): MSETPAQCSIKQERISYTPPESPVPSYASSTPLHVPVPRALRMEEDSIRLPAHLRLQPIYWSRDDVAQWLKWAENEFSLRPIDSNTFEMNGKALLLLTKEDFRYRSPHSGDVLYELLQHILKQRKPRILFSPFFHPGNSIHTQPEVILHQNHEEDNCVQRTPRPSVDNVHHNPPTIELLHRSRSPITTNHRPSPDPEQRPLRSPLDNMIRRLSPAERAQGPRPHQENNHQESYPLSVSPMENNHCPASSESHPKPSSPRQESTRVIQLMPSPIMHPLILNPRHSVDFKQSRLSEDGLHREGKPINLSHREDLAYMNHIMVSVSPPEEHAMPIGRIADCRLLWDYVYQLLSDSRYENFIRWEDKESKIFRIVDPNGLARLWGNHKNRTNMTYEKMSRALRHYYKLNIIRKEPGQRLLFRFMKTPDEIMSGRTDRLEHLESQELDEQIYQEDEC

Row | Sequence | binding signal (ERF) | binding signal (ETV3L) | binding signal (ETS2) | binding signal (SPDEF) | binding signal (ETV7) | binding signal (ELF5) | binding signal (ETV3) | binding signal (ETV6)
1 | ATGCGC | 1.24 fold enrichment (6-mer frequency, TF over GST control) | 1.22 fold enrichment (6-mer frequency, TF over GST control) | 1.19 fold enrichment (6-mer frequency, TF over GST control) | 1.1 fold enrichment (6-mer frequency, TF over GST control) | 1.22 fold enrichment (6-mer frequency, TF over GST control) | 1.14 fold enrichment (6-mer frequency, TF over GST control) | 1.17 fold enrichment (6-mer frequency, TF over GST control) | 1.22 fold enrichment (6-mer frequency, TF over GST control)
2 | CACTTT | 1.3 fold enrichment (6-mer frequency, TF over GST control) | 1.24 fold enrichment (6-mer frequency, TF over GST control) | 1.32 fold enrichment (6-mer frequency, TF over GST control) | 1.16 fold enrichment (6-mer frequency, TF over GST control) | 1.26 fold enrichment (6-mer frequency, TF over GST control) | 1.23 fold enrichment (6-mer frequency, TF over GST control) | 1.32 fold enrichment (6-mer frequency, TF over GST control) | 1.26 fold enrichment (6-mer frequency, TF over GST control)
3 | ATTCAC | 1.21 fold enrichment (6-mer frequency, TF over GST control) | 1.21 fold enrichment (6-mer frequency, TF over GST control) | 1.29 fold enrichment (6-mer frequency, TF over GST control) | 1.21 fold enrichment (6-mer frequency, TF over GST control) | 1.24 fold enrichment (6-mer frequency, TF over GST control) | 1.19 fold enrichment (6-mer frequency, TF over GST control) | 1.23 fold enrichment (6-mer frequency, TF over GST control) | 1.17 fold enrichment (6-mer frequency, TF over GST control)
4 | TATCCT | 1.67 fold enrichment (6-mer frequency, TF over GST control) | 1.82 fold enrichment (6-mer frequency, TF over GST control) | 1.81 fold enrichment (6-mer frequency, TF over GST control) | 2.67 fold enrichment (6-mer frequency, TF over GST control) | 1.67 fold enrichment (6-mer frequency, TF over GST control) | 2.65 fold enrichment (6-mer frequency, TF over GST control) | 1.8 fold enrichment (6-mer frequency, TF over GST control) | 1.82 fold enrichment (6-mer frequency, TF over GST control)
5 | TCGCTT | 1.21 fold enrichment (6-mer frequency, TF over GST control) | 1.24 fold enrichment (6-mer frequency, TF over GST control) | 1.34 fold enrichment (6-mer frequency, TF over GST control) | 1.18 fold enrichment (6-mer frequency, TF over GST control) | 1.29 fold enrichment (6-mer frequency, TF over GST control) | 1.21 fold enrichment (6-mer frequency, TF over GST control) | 1.24 fold enrichment (6-mer frequency, TF over GST control) | 1.22 fold enrichment (6-mer frequency, TF over GST control)
6 | CCGCCT | 1.35 fold enrichment (6-mer frequency, TF over GST control) | 1.49 fold enrichment (6-mer frequency, TF over GST control) | 1.41 fold enrichment (6-mer frequency, TF over GST control) | 1.75 fold enrichment (6-mer frequency, TF over GST control) | 1.52 fold enrichment (6-mer frequency, TF over GST control) | 1.84 fold enrichment (6-mer frequency, TF over GST control) | 1.64 fold enrichment (6-mer frequency, TF over GST control) | 1.64 fold enrichment (6-mer frequency, TF over GST control)
7 | CTCTAC | 1.45 fold enrichment (6-mer frequency, TF over GST control) | 1.66 fold enrichment (6-mer frequency, TF over GST control) | 1.48 fold enrichment (6-mer frequency, TF over GST control) | 1.54 fold enrichment (6-mer frequency, TF over GST control) | 1.28 fold enrichment (6-mer frequency, TF over GST control) | 1.52 fold enrichment (6-mer frequency, TF over GST control) | 1.51 fold enrichment (6-mer frequency, TF over GST control) | 1.43 fold enrichment (6-mer frequency, TF over GST control)
8 | AGCACT | 1.44 fold enrichment (6-mer frequency, TF over GST control) | 1.42 fold enrichment (6-mer frequency, TF over GST control) | 1.43 fold enrichment (6-mer frequency, TF over GST control) | 1.4 fold enrichment (6-mer frequency, TF over GST control) | 1.43 fold enrichment (6-mer frequency, TF over GST control) | 1.52 fold enrichment (6-mer frequency, TF over GST control) | 1.39 fold enrichment (6-mer frequency, TF over GST control) | 1.44 fold enrichment (6-mer frequency, TF over GST control)
